Consider 63 compounds from ChEMBL document CHEMBL3988442, “University of Dundee, Small-Polar-MMV Screening Library” (2021).

Out of some 38,000 compounds screened, about 1,200 (3.2%) showed an effect of 50% or more. The median lay at about -58%. The full list was thinned out, with strong results kept by preference.

This test deals with Plasmodium falciparum. Put plainly: Calibr Malaria Delayed Death Assay SOP. The class given is functional, organism-based. More on the design: scale not given: in the data most compounds retested in dose-response had high values. Particulars: concentration 4.99e-06 (unit not given; other assays of the set use mol/L).
As to `COc1c(CNC2CCN(C(=O)C(C)C)CC2)c(C(C)C)nn1C`, the “Percent Effect” value was -79.75%. As for `CCOCCN1CCN([C@@H]2c3ccccc3C3(CCNCC3)[C@H]2O)CC1`, the figure is -70.37%. For `Cn1nc(CN2CCCN(C3CCCC3)CC2)c2c(Cl)cccc21`, the “Percent Effect” value is reported as 68.46%. As for `O=C(O)C(F)(F)F.O=C(O)C(F)(F)F.OCCN1CC2(CCN(c3ccccc3)C2)C1`, the figure is 61.64%; as for `CN1CCN(Cc2cccc(C#N)c2)Cc2cccnc21.O=C(O)C(F)(F)F.O=C(O)C(F)(F)F`, -79.43%.

For `Cc1ccc(CCN[C@@H]2c3ccccc3C3(CCNCC3)[C@H]2O)s1`, the “Percent Effect” value is 87.27%. As for `Cc1nccc(-c2cccc(NCC(=O)N3CCOC(C)C3)c2)n1` (stereo not drawn), the figure is -139.7%.

Turning to `O=C(NCCNc1cncc(Br)c1)c1ccc(O)cc1`, the “Percent Effect” value is given as 50.22%. As for `CC(=O)N1CCc2nc(-c3ccccc3)nc(NC(C)C)c2CC1`, the “Percent Effect” value is on record as -31.72%. Turning to `COc1ccccc1CN1CC(O)CN(C(=O)OCC(C)C)CC1=O` (stereo not drawn), the “Percent Effect” value is recorded as -17.94%. On to `CC1CN(CC2CCCC2)CCN1c1ccc2nncn2n1` (stereo not drawn), for which the “Percent Effect” value turned out to be 68.96%.

On to `c1ccc2oc(CN3CCCCC3Cn3cncn3)nc2c1` (stereo not drawn), for which the “Percent Effect” value was -88.89%.

On to `CSc1ccc(OCCN2CCNC(=O)CC2)cc1`, for which the “Percent Effect” value was -70.99%. As to `NCC1Cc2cccc(-c3nccc(N4CCC(O)CC4)n3)c2O1` (stereo not drawn), the “Percent Effect” value is on record as 16.4%. With `O=C(c1ccoc1)N1CCC(Nc2cccnn2)CC1` the figure was -103.3%; with `CCc1nc(N2CCC3(CC2)OCCCC3O)ncc1C` (stereo not drawn), -35.89%; with `Cc1ccc(OCC(C)NS(=O)(=O)Cc2ccon2)cc1` (stereo not drawn), -50.51%.

Turning to `OCCN1CCN(Cc2cc(Cl)cc3cccnc23)CC1`, the “Percent Effect” value was -35.44%. With `O=S(=O)(NCC1CCN(CCN2CCOCC2)C1)c1ccccc1F` (stereo not drawn) the figure was -18.99%.

Turning to `Cc1ccc(CN2CC[C@@H]3[C@@H](CO[C@H]3CN3CCN(C)CC3)C2)cc1.O=C(O)C(F)(F)F.O=C(O)C(F)(F)F.O=C(O)C(F)(F)F`, the “Percent Effect” value was -1.718%.

On to `Cc1nnc(NC(=O)CN2CCCC(c3ccn[nH]3)C2)s1` (stereo not drawn), for which the “Percent Effect” value is 85.62%.

On to `CCN1CCC2(CC1)CC(Nc1ncccn1)CO2` (stereo not drawn), for which the “Percent Effect” value was -15.58%. As to `c1coc(-c2nc3c(c(NCc4n[nH]c5c4CCC5)n2)CCNCC3)c1`, the “Percent Effect” value is reported as 20.11%.

`Cc1ccc(N2CCCC(NCc3cnc(C)s3)C2)nn1` (stereo not drawn): the “Percent Effect” value was -130.3%. As for `Cc1cc(S(=O)(=O)N2C[C@H](C3CC3)[C@@H](N)C2)c(C)s1`, the “Percent Effect” value is listed as 85.63%. With `O=C(NCC1(O)CCSC1)c1cccc(-n2cccn2)c1` (stereo not drawn) the figure was -128.5%; with `O=C(O)C(F)(F)F.O=C([C@H]1C[C@H]2OCC[C@H]2N(Cc2ccoc2)C1)N1CCCCO1`, -83.93%; with `CCOc1ncccc1CNC(=O)c1cc(C)on1`, -34.12%. With `CCN1CCn2cc(CNC(=O)c3cnn(C)c3)nc2C1.O=C(O)C(F)(F)F.O=C(O)C(F)(F)F` the figure was -97.9%; with `CCCS(=O)(=O)N1CCC2(CC1)CC(Nc1ncccn1)CO2` (stereo not drawn), -70.84%.

Turning to `C=C(C)CN(CC)C(=O)c1cc(F)ccc1N1CCN(C)CC1`, the “Percent Effect” value is -6.643%. As for `CCC(CO)NCc1ccc(-c2ccc(Br)cc2)o1.Cl` (stereo not drawn), the figure is 45.11%; as for `Cc1ccc(-c2nc(CCNC(=O)C3CC(=O)N(C)C3)cs2)cc1` (stereo not drawn), -66.89%; as for `COc1ccccc1N1CCC(CNCc2c(C)nn(C)c2OC)C1` (stereo not drawn), 51.83%. Turning to `CCOc1cccc(C(C)NC(=O)N2CCC(C(N)=O)CC2)c1` (stereo not drawn), the “Percent Effect” value is given as -34.65%. For the compound `Cc1cc(CN(C)C2CCCN(c3cccnn3)C2)no1` (stereo not drawn), the “Percent Effect” value is recorded as -12.48%. `COCCO[C@H]1CCN(Cc2ccoc2)[C@H]1Cc1cccnc1`: the “Percent Effect” value is recorded as -10.51%. With `Cc1n[nH]c(C)c1CNCC(O)c1ccc(F)c(F)c1` (stereo not drawn), the “Percent Effect” value is listed as 14.72%.

Regarding `Cc1nn(C)c(C)c1C1CCCN1CCCc1nc2ccccc2o1` (stereo not drawn), the “Percent Effect” value is reported as 18.49%. In the case of `CC(=O)NCC(=O)N1CCCC(C(=O)c2ccc(C(C)(C)C)cc2)C1` (stereo not drawn), the “Percent Effect” value is -127.3%. As for `CC(C)N1CCC2(CC1)CC(=O)N(Cc1cc(F)cc(F)c1)C2`, the figure is 31.53%; as for `CCC1(CNC(=O)NC(c2nnc3n2CCC3)C(C)C)CCC1` (stereo not drawn), -142%; as for `Fc1cccc(C2(CNC3CCCNC3)CCOCC2)c1` (stereo not drawn), -89.15%. For `COc1nccc(N2CC[C@@H](N3CCCCCC3)[C@H](O)C2)c1C#N`, the “Percent Effect” value was 51.1%. As for `CN1CCN(Cc2ccccc2Oc2nccc3occc23)CC1`, the figure is 77.3%; as for `COc1cccc(CN2CC3(CCNCC3)CCC2=O)c1OC`, 6.381%; as for `CCCc1nc(N2CCCC(C)C2)c2c(n1)c(C)nn2CC` (stereo not drawn), -54.34%. Regarding `Cc1cc(C)c2nc(CN3CC[C@@H](O)C3)cc(O)c2c1`, the “Percent Effect” value is -11.32%. As for `CC(CNC(=O)C1(c2ccc(F)cc2)CC1)CN1CCCC1=O` (stereo not drawn), the figure is 8.838%. As for `CC(C)(NCc1ccc(C#N)cc1)c1ccc2c(c1)OCO2`, the figure is -3.807%. `CN1CCN(CC(NCc2ccc(F)cc2)c2ccccc2)CC1` (stereo not drawn): the “Percent Effect” value is listed as -91.46%. With `Cc1cnn(C2CN(CC(=O)NCCc3cccs3)C2)c1` the figure was -35.32%; with `N#CCCNC(=O)c1ccn(-c2ccc3ccccn23)n1`, -51.94%. Consider `Cc1cncc(C2CCCN(CC3CCC3)C2)n1` (stereo not drawn), for which the “Percent Effect” value is recorded as -16.18%. `Cc1nn(CC(=O)NCC2(C(N)=O)CCOCC2)c(C)c1Cl`: the “Percent Effect” value is listed as -63.22%. As for `NCCc1nc(N(Cc2nccs2)C2CC2)c2ccccc2n1`, the figure is -61.5%.

On to `COc1c(CNC2CCN(c3ncccn3)CC2)c(C)nn1C`, for which the “Percent Effect” value is reported as -45.93%. As for `COCCCOc1ccc(C(=O)N(C)Cc2cccc(O)c2)cn1`, the figure is -93.61%; as for `NCC(=O)N1CCC(c2cncc(Oc3cccnc3)n2)CC1`, -100.1%; as for `O=C(Nc1cnn(Cc2ccc(F)cc2Cl)c1)C1CC1`, -1.724%.

As to `CC(C)NC(=O)CSc1nc2c(cnn2CCO)c(=O)[nH]1`, the “Percent Effect” value is on record as -19.17%. With `COCCN1CCC(NCc2cccnc2)C1` (stereo not drawn) the figure was -54.93%; with `CCOc1ccc2nc(CN3CCOC(CN)C3)ccc2c1` (stereo not drawn), -11.41%.
